Compounds with a hit are over-represented: about 21% of the library has one in this group of screens.
Pf growth 96h: P. falciparum growth inhibition at 96 hour, primary screen for plastid delayed-death inhibitors; P. falciparum luciferase reporter growth, 96 h; Potency, µM (top dose mostly 28.7 µM), inactives show at the highest dose activity change, negative = inhibition, actives largely listed as inhibitors; 320,000 tested, 6.9% active; also: potency is read from the fitted curve at half-maximal effect; % is scaled to controls: 0 for no effect and ±100 for the full control effect
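Two parasite generations (96 h, 37 C, 5% CO2) of compound exposure in infected erythrocytes (0.05% parasitemia, 2% hematocrit). Luciferase-reporter P. falciparum; decreased luminescence indicates inhibited growth, aimed at apicoplast-acting delayed death.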
CHX counter: affects cycloheximide protein synthesis inhibition readout, counter-screen. cell reporter, cycloheximide protein synthesis inhibition counterscreen. max response, %. 300,000 tested, 12% active; in the data active = max response mostly above about 13%, no sharp cut-off; inactive = mostly below about 14%; also: read at 38.3 µM for the half of the compounds with a filed dose; 0% is about no effect
Shiga inhibitor: inhibitors of Shiga toxin in Vero cells | 290,000 tested, 9.2% active | inhibition, % at 38.7 µM | Vero cells, Shiga toxin protein synthesis inhibition reporter; in the data active = inhibition mostly above about 28%, no sharp cut-off; inactive = mostly below about 43%; also: 0% is about no effect
Giardia FBPA inh: inhibitors of Giardia lamblia fructose-1,6-bisphosphate aldolase; Potency, µM (series often up to 59.6 µM), without a hit: top-dose activity, negative = inhibition, actives largely listed as inhibitors; purified Giardia FBPA; 290,000 tested, 0.71% active; also: potency is read from the fitted curve at half-maximal effect; % is scaled to controls: 0 for no effect and ±100 for the full control effect; nearly all actives have a fitted effect of over 55% in size
Target sequence (A8B2U2 whole entry, looked up): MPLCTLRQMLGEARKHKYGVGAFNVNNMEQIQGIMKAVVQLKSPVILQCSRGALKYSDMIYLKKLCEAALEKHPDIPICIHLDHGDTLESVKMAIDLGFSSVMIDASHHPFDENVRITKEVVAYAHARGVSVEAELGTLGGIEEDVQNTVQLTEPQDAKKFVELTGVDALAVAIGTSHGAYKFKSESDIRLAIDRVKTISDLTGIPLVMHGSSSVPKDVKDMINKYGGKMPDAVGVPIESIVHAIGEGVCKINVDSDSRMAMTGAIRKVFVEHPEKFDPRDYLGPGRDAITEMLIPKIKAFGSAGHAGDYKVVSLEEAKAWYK
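40 nM FBPA preincubated 10 min at RT with compound (up to 57.5 uM final), then substrate plus GAPDH/TPI/NAD/arsenate coupling and diaphorase/resazurin added. Fluorescence read after 20 min at RT, 525/598 nm.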
NS1 function inh: inhibitors of influenza NS1 protein function. Potency, µM (highest dose often 46.1 µM), for inactives: at the highest dose activity, positive = more growth. 270,000 tested, 0.4% active. AID 2326; calls by dose curve; also: potency is read from the fitted curve at half-maximal effect; actives are rising curves; nearly all actives have a fitted effect of over 50% in size
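Read-out: OD600 growth recovery of NS1-expressing budding yeast. Cells grown overnight at 30C in -URA glucose medium, washed, resuspended and diluted 1:100 in 2% galactose assay medium, pH 6.0. Same strain lacking NS1 served as positive control.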
Pf growth 48h: P. falciparum growth inhibition at 48 hours (one generation); P. falciparum luciferase growth in erythrocytes, 48 h; Potency, µM (series often up to 28.7 µM), without a hit: top-dose activity change, negative = inhibition, hits mostly inhibitors; 310,000 tested, 5.9% active; AID 504832; also: potency is read from the fitted curve at half-maximal effect; % is scaled to controls: 0 for no effect and ±100 for the full control effect
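Erythrocytes infected with P. falciparum carrying an integrated firefly luciferase reporter (2% hematocrit, 0.1% parasitemia final) were exposed to compounds in RPMI 1640 with 0.5% Albumax at 37 C, 5% CO2. Growth inhibition was scored as reduced luminescence.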
Active calls of the source: *; u = inconclusive; x = not tested or not shown; ! = not confirmed by another sample; [ ] = dose if it differs, or a comment. Unless noted, calls follow the shape of the dose curve; as a rule, active = well fitted curve in the direction sought with a large enough effect; inconclusive = small, poorly fitted or top-dose-only effect, or another doubt; inactive = no such curve, though single readings can be large; an effect the other way counts as inactive or inconclusive.

SMILES	Pf growth 96h	CHX counter	Shiga inhibitor	Giardia FBPA inh	NS1 function inh	Pf growth 48h
CC(C)CN(C(=O)c1ccc([N+](=O)[O-])s1)c1c(N)n(Cc2ccccc2)c(=O)[nH]c1=O	u	x	x	x	x	8%
COc1cc(/C(C)=C/c2ccccc2)c2c(c1)oc1ccccc12	u	1	-4	6%	4%	-9%
Clc1ccc(-n2ncc3c(NCCCn4ccnc4)ncnc32)cc1	x	21*	35*	-1%	-10%	x
CC(C)C(=O)NC(c1ccc(Cl)cc1Cl)c1ccc2cccnc2c1O (stereo unspecified)	u	15	x	u	-128%	u
Cc1ccc(C(C)C)c(OCc2nn(CC(=O)c3ccc(Cl)cc3)c3[n+]2CCCCC3)c1	u	-6	-12	7%	x	12µM*
O=C(NCc1ccco1)Nc1ccccc1Cl	x	18*	74*	0%	-6%	53%
COc1cc(CN2CCNC(=O)C2CC(=O)NCCCC2CCCC2)cc(OC)c1 (stereo unspecified)	-8%	-1	-4	x	7%	3%
COc1cc(OC)cc(C(=O)Nc2ccc3nc4n(c(=O)c3c2)CCCC4)c1	14%	27*	70*	7%	-1%	u
COc1ccc(CN2CCN(Cc3cccc(OC)c3)C(CCO)C2)cc1 (stereo unspecified)	20%	2	-4	5%	1%	-1%
CCNc1oc(/C=C/c2ccc(OCC)cc2)nc1C#N	u	16*	38*	-22%	-7%	u
COC(=O)[C@@]12CCCCN1[C@H](c1ccc(SC3CCCCC3)c(OC)c1)[C@@H]1C(=O)N(C)C(=O)[C@@H]12	8.3µM*	x	x	x	x	8.3µM*
Cc1cc2cc(CN(Cc3ccc4c(c3)OCO4)C(=O)c3cnccn3)c3nnnn3c2cc1C	x	-8	-14	7%	u	-5%
COc1ccc(S(=O)(=O)n2ccc(-c3ccc4c(c3)CCC(C)(C)O4)n2)cc1	9.3µM*	3	19	-2%	2%	10µM*
Cc1ccc(N(C)C(=O)CC(C)S(=O)(=O)c2ccc3c(c2)NC(=O)CO3)cc1 (stereo unspecified)	3.7µM*	-3	-6	x	-1%	19%
C=CCn1c(C)cc(C(=O)COC(=O)[C@@H](NC(=O)c2ccccc2Cl)C(C)C)c1C	2%	40*	19*	1%	-47%	-13%
Nc1ncnc2c1cnn2-c1ccccc1	8%	29*	91*!	0%	-12%	66%
O=S(=O)(c1ccc(F)cc1)N1CCN(c2nc(-c3ccccc3)nc3cc(Cl)ccc23)CC1	x	-1	-3	x	x	x
COCCC(=O)N1CCC(Oc2ccc(C(=O)NCCC3=CCCCC3)cc2)CC1	u	19*	29	x	-7%	-8%
COc1ccc(-c2ccc(C3C(C#N)=C(N)Oc4n[nH]c(C)c43)o2)cc1 (stereo unspecified)	13%	23*	20	-7%	-9%	56%
O=S(=O)(c1ccccc1)N1CCN(C(=S)NCc2ccccc2)CC1	2.1µM*	2	-12	2%	x	2.6µM*
COc1ccc2[nH]c3c(=O)n(CCCC(=O)NC4CCCCC4C)c(=S)[nH]c3c2c1 (stereo unspecified)	-23%	-10	-5	x	7%	4%
CN(C)S(=O)(=O)c1ccc2c(c1)/C(=C/c1cc3c([nH]1)CCCC3)C(=O)N2	1.3µM*	x	x	-4%	-8%	2.1µM*
NC(=O)c1cc(-c2ccccc2)nc(N2CCOCC2)n1	3%	-3	-9	2%	1%	u
COCCNC(=O)c1c[nH]c2ccc(S(=O)(=O)N3CCc4ccccc43)cc2c1=O	-28%	19	-22	-5%	x	u
Cc1ccc(-c2[nH]c3ccccc3c2C(C[N+](=O)[O-])c2ccco2)cc1 (stereo unspecified)	x	20*	25	-12%	5%	9.3µM*
SMILES	Pf growth 96h	CHX counter	Shiga inhibitor	Giardia FBPA inh	NS1 function inh	Pf growth 48h
C=CC[C@@H]1C=C[C@@H](O/N=C(/C)CCC(=O)OC[C@@H]2O[C@H](c3ccccc3)C=C[C@@H]2Oc2ccc(OC)cc2)[C@@H](CO)O1	x	x	x	2%[12.9 µM]	x	x
Cc1ccc2nc(-c3cccc(-c4cccc(Cl)c4)c3)c(NCc3ccccc3)n2c1	10µM*	x	x	x	x	7.4µM*
CCOc1ccc(-c2n[nH]c(C(=O)NN)c2C)cc1	41%	32*	95*	5%	u	92%
O=c1ccc2c(OCCCCOc3ccccc3)c3ccoc3cc2o1	x	19	1	1%	x	x
CC1SC(c2ccc(F)cc2)N(CCc2ccccc2)C1=O (stereo unspecified)	-4%	24*	42*	-6%	-7%	-26%[0.00184 µM]
Cc1onc(-c2ccccc2Cl)c1C(=O)Nc1ccc(Cl)cn1	1%	11*	12	0%	-6%	-7%
CN(CC(=O)Nc1ccc(F)cc1)C(=O)C1CCCC1	19%	x	x	x	x	-9%
CCOc1ccc2oc(C(=O)OCC(=O)N3CC(C)OC(C)C3)c(C)c2c1 (stereo unspecified)	u	x	x	x	x	-14%
O=c1cnc2cnc(Nc3ccccc3)nc2n1C[C@H]1CCCO1	x	x	x	-9%	x	x
CC1CCN(c2nc3ccc(C(=O)NCCCN4CCCCC4)cc3s2)CC1	14%	28*	29*	3%	-13%	-13%
COc1ccc(C2=Nn3c(nnc3-c3ccccc3O)SC2)c(OC)c1	x	10	33	-3%	x	x
CC(=O)c1ccc(N2CCN(CC(O)COC(c3ccccc3)c3ccccc3C)CC2)cc1 (stereo unspecified)	u	-2	-1	u	-9%	10µM*
Cn1c(SCC(=O)Nc2ccc(NC(=O)c3cccc(F)c3)cc2)nnc1-c1ccncc1	16%	-3	24	6%	0%	-1%
Cc1ccc(Nc2cc(=O)oc3ccccc23)c(C)c1	0.13µM*	1	-2	1%	-71%	u
O=C(CN1CCOCC1)Nc1ccc(Br)cc1	32%	12	14	6%	-3%	x
CCOC(=O)c1oc2ccccc2c1COC(=O)CNC(=O)c1cccc(C)c1	6%	-2	-5	x	-1%	2%
Cc1ccc(-c2nnn(CC(=O)O)n2)cc1	-10%	-3	2	28%	-10%	6%
O=C(COc1cccc2cccnc12)N/N=C/c1ccccc1O	u	9	-1	22%	-5%	u
O=c1oc2ccccc2cc1-c1ccc(O)cc1O	19%	2	15	-3%	1%	42%
Cc1occc1C(=O)N/N=C/c1ccc(N(C)C)cc1	98%	22*	35	-1%	-42%	267%
Cc1cc2cc3c(cc2nc1SCc1ccc(C(=O)O)cc1)OCCO3	9.3µM*	5	-8	3%	-2%	11%
CC(=O)N1CCN(S(=O)(=O)c2c(C)n(C)c(=O)n(C)c2=O)CC1	-27%	-3	32	x	12%	-5%
CC(=O)Oc1ccc(C2=NN(c3ccccc3)C(c3ccccc3)C2)cc1 (stereo unspecified)	11%	19	18	1%	3%	12µM*
COc1ccc(C(=O)NCC(=O)OCC(=O)N2CCC(C)CC2)cc1OC	1%	1	15	2%	x	7%
O=C(Nc1ccc(Cc2ccc(NC(=O)N3CCOCC3)cc2)cc1)N1CCOCC1	4.1µM*	-2	7	10%	-6%	u

Screens: PubChem BioAssay, National Center for Advancing Translational Sciences (NCATS)
